Source: PubChem BioAssay (Tox21)
“And” between values parts separate entries of the source, which are not always exact repeats. Equal values may be shown once. Results filed as inconclusive are left out. The source holds several records for some structures; these can differ, active in one and inactive in another. Unmarked numbers belong to inactive results. The source made the active and inactive calls. Calls come from the whole dose curve; as a rule, active = well fitted cell-killing curve with a large enough effect in the repeat runs; inconclusive = weak or mixed curves, or effect the other way; inactive = flat fitted curve, though single readings scatter.

Experiment: qHTS RealTime-Glo MT Cell Viability Assay in HEK293 cells - 40 hour (AID 1224874); note: nearly all actives have a fitted effect of over 50% in size
Conditions: RealTime-Glo luminescence; max response: stronger effect = lower value
Excerpt: U.S. Tox21 Program National Center for Advancing Translational Sciences [NCATS] NIH Chemical Genomics Center [NCGC] U.S. Environmental Protection Agency [EPA] National Institutes of Environmental Health Sciences [NIEHS] National Toxicology Program [NTP] U.S. Food and Drug Administration [FDA] Tox21 Assay Overview: Measure of cell viability is critical in the cell-base assay. Analysis of cell viability is necessary for the characterization of cell responses to cytotoxic drugs and environmental stress. A RealTime-Glo MT Cell Viability Assay to monitor cell viability in real time of continues cell culture during 40 hours of compound treatment was used to screen Tox21 10K library compounds in Hek293 cells. The RealTime-Glo MT Cell Viability Assay is a nonlytic, homogeneous, bioluminescent method to measure cell viability in real time using a simple, plate-based method. The assay involves adding NanoLuc luciferase and a cell-permeant prosubstrate to cells in culture. Viable cells reduce the proprietary prosubstrate to generate a substrate for NanoLuc luciferase. This substrate diffuses from cells into the surrounding culture medium, where it is rapidly used by the NanoLuc Enzyme to produce a luminescent signal. The signal correlates with the number of viable cells, making the assay well suited for cytotoxicity studies.
Tox21 Assay Protocol Summary: The mixture of Hek293 cell suspension and reagents were dispensed at 600cells/6 ul/well in 1536-well tissue culture treated black solid bottom plates using a Multidrop dispenser. After the assay plates were incubated at a 37 C/5% CO2 incubator for 5 hours, 23 nL of compounds dissolved in DMSO, positive and negative controls was transferred to the assay plate by a pintool work station. The plates were incubated at 37 C for 40 hours. The luminescence intensity were measured at 0h, 8h, 16h, 24h, 32h and 40h time points using ViewLux plate reader during compound treatment.
% is set by controls: 0 for no effect and ±100 for the full control effect; potency is the fitted concentration of half-maximal effect.

Compound	max response	Potency
CC(C)(CO)COC(=O)C(C)(C)CO	0.943% and 3.19%	–
CC1=C(CC(=O)O)c2cc(F)ccc2/C1=C\c1ccc(S(C)=O)cc1 (stereo not given)	14% and 12.3%	–
Cc1cc(Cc2ccc(N)c(C)c2)ccc1N	-20.5% and -29%	–
CCCCCCCCCC(=O)O	7.81% and 12.5%	–
NCCNCCNCCNCCN	1.39% and 5.6%	–
c1ccc2[nH]cnc2c1	-5.47% and 1.04%	–
Cc1cc(NS(=O)(=O)c2ccc(N)cc2)no1	3.11% and 0.646%	–
Oc1ccc(OCc2ccccc2)cc1	-10.3%	1.2 µM (active)
CC1(C)CC(N=C=O)CC(C)(CN=C=O)C1 (stereo not given)	8.76% and 2.25%	–
O=S(=O)(O)c1cc(S(=O)(=O)O)c2c(N=Nc3ccccc3)c(O)ccc2c1	-20.2%	–
OCCOCCOCCOCCO	0.824% and 6.75%	–
C=C(C)C(=O)OCCCCCCCCCCCC	0.0102% and 4.38%	–
OC[C@@H](O)[C@H](O)[C@H](O)[C@@H](O)CO	7.24% and 7.63%	–
CCCCCCOC(C)=O	0.539% and -29.1%	–
NCCc1ccc(O)c(O)c1	-0.912% and 5.76%	–
COC(=O)Nc1nc2ccc(Sc3ccccc3)cc2[nH]1	–	616 nM (active) and 848 nM (active)
Nc1c(S(=O)(=O)O)cc(Br)c2c1C(=O)c1ccccc1C2=O	0.275% and -15.6%	–
Clc1cc(Cl)c(Cl)cc1Cl	4.68% and 15.5%	–

Compound	max response	Potency
CCC(C)C=O (stereo not given)	-3.52%	3.09 µM (active)
Cc1ccc(C(=O)O)o1	2.67% and -10.1%	–
CCCCCCCCC	9.17% and -1.35%	–
NCc1cccc(CN)c1	-20.2% and 8.99%	–
CCCCCCCCCCCCN	3.89% and -9.66%	43.6 µM (active)
CC(=O)CCc1ccccc1	1.52% and -3.07%	–
CN(C)c1ccc(C(=N)c2ccc(N(C)C)cc2)cc1	–	2.42 µM (active) and 2.97 µM (active)
CC1(C)O[C@@H]2C[C@H]3[C@@H]4C[C@H](F)C5=CC(=O)CC[C@]5(C)[C@H]4[C@@H](O)C[C@]3(C)[C@]2(C(=O)CO)O1	-22.4% and 2.26%	–
O=C(O)c1cc(-c2ccccc2)nc2ccccc12	-1.75% and 4.47%	–
c1ccc2ccccc2c1	0.777% and 7.95%	–
O=C(c1cc(O)c(O)c(O)c1)c1ccc(O)c(O)c1O	-21.1% and -21.4% and -9.65%	–
COCC(C)O (stereo not given)	-1.03% and -1.56%	–
O=C1N=C(O)CN1/N=C/c1ccc(-c2ccc([N+](=O)[O-])cc2)o1	-2.04%	–
CCCCCCC(C)(C)S	2.32% and -0.908%	–
COC(=O)c1ccc(C(=O)OC)cc1	0.23%	35.1 µM (active)
Oc1ccc2ccccc2c1	17.4% and 0.276%	–
C=C1C2CCC(C2)C1(C)C (stereo not given)	-3.35% and 5.02%	–
CN(C)c1cccc(O)c1	-0.0652% and -21.5%	–
